# According to ChEMBL document CHEMBL3988442, “University of Dundee, Small-Polar-MMV Screening Library” (2021):
# For some of these results: Potency and affinity values are given separately.
# Assays:
# Design in all cases: scale not given: direction of the effect not stated beside the values
# [1] = target: Protein translocase subunit SecA (Escherichia coli (strain K12)) (UniProt P10408); test: Assay to Identify E. coli SecA ATPase Inhibitors; type: functional; settings: 30 µM
# [2] = target: T1, Ubiquitin-activating enzyme e1, putative (Leishmania donovani (strain BPK282A1)) (UniProt E9BSI1); test: Leishmania donovani Ubiquitin Activating Enzyme (LdE1); type: functional; settings: 30 µM
# T1 sequence (whole entry): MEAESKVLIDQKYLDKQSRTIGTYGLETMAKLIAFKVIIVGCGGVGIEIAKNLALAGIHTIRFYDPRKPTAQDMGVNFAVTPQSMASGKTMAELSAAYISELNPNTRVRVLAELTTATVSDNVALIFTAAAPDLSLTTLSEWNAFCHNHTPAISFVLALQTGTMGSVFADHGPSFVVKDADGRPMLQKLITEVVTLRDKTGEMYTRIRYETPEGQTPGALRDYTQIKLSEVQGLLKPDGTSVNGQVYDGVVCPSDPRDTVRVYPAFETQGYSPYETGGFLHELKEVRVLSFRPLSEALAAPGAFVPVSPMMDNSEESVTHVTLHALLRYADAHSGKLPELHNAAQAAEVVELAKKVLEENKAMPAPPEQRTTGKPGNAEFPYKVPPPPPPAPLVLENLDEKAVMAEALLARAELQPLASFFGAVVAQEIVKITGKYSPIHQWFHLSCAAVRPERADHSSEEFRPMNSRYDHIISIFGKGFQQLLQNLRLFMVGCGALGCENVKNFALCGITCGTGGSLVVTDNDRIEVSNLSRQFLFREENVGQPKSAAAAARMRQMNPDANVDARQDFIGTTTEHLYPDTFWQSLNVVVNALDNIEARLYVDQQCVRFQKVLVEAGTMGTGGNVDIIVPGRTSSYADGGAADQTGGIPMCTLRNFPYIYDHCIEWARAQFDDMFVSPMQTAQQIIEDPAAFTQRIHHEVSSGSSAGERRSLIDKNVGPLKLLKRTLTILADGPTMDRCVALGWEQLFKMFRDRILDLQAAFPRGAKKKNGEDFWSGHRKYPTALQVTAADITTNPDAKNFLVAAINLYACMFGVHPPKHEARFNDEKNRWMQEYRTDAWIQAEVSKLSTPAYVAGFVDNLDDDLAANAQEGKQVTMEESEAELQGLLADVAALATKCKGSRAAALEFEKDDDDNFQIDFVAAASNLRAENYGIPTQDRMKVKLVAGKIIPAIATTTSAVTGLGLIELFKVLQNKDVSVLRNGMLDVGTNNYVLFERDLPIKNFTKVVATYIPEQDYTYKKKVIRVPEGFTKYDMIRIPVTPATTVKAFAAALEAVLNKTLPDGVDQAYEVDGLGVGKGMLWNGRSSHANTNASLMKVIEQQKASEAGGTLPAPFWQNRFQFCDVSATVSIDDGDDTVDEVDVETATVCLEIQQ
# [3] = target: AMP-activated protein kinase, AMPK (Homo sapiens) (UniProt P54646+O43741+P54619+Q9UGJ0+Q9Y478+Q13131+Q9UGI9); test: AMP-dependent Kinase enzyme assay. An in vitro enzyme assay that detects ADP turnover that is directly proportional to AMPK activity. This uses naive AMPK that is activated during the assay with MK-8722; type: functional; settings: 30 µM
# [4] = target: Sialic acid-binding Ig-like lectin 9 (Homo sapiens) (UniProt Q9Y336); test: Hs-Siglec9 ALPHAscreen SOP 20170721; settings: 10 µM
# Sialic acid-binding Ig-like lectin 9 (Homo sapiens), sequence (Q9Y336 whole entry): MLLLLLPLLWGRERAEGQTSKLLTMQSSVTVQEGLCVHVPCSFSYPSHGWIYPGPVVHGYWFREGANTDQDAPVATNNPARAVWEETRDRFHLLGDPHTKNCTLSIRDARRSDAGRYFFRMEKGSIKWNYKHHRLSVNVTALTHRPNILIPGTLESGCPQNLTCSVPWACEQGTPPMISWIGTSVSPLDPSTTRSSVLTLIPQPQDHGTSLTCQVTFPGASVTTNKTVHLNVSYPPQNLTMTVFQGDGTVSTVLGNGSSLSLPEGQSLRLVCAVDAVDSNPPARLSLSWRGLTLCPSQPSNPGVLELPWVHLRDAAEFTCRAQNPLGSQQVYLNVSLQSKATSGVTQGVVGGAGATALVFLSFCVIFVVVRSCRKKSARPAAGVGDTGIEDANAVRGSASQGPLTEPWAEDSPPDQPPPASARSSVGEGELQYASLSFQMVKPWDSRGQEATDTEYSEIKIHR
# [5] = tested on: Trypanosoma cruzi; test: Trypanosoma cruzi phosphomannomutase and mannose-1-phosphate guanylyltransferase assay; type: functional; settings: 10 µM
# [6] = target: T2, Arginase-2, mitochondrial (Homo sapiens) (UniProt P78540); test: in vitro enzyme assay to detect the production of urea directly proportional to the activity of Arginase II; type: functional; settings: 33.3 µM; also: in the data most compounds retested in dose-response had high values
# T2 sequence (whole entry): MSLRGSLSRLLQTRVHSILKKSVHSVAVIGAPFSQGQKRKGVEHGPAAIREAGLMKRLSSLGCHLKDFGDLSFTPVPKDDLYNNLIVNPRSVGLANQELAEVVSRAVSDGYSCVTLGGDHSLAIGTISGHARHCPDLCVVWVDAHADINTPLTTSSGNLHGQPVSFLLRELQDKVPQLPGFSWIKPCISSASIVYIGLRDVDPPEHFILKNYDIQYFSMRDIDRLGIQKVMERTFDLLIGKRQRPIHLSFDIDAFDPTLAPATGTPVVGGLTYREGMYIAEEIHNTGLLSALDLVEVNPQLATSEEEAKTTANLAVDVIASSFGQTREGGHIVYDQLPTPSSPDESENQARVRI
# [7] = target: T3, Proteasome subunit beta (Trypanosoma cruzi) (UniProt O96673); test: Trypanosoma cruzi proteasome chymotrypsin-like activity (TcProtChymo) assay.; also: in the data most compounds retested in dose-response had high values; type: functional; settings: 9.37 µM
# T3 sequence (whole entry): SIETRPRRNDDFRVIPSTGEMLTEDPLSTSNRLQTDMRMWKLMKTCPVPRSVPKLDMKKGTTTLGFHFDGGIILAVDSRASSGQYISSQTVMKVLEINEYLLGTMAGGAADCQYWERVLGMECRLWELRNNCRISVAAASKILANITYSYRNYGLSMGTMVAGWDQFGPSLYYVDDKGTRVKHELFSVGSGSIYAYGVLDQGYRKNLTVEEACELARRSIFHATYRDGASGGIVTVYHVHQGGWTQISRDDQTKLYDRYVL
# [8] = species on record: Homo sapiens; test: To identify inhibition of the IFN signalling (Jak-Stat) pathway via expression of an eGFP reporter gene under the control of an IFN-stimulated response element (ISRE) containing MxA promoter.; type: functional; settings: 30 µM
# [9] = target: T4, Tyrosyl-tRNA synthetase, putative (Trypanosoma cruzi (strain CL Brener)) (UniProt Q4DSP6); test: Trypanosoma cruzi tyrosyl tRNA synthetase (TcYRS) _High Tyrosine SOP; type: functional; settings: 30 µM; also: in the data most compounds retested in dose-response had high values
# T4 sequence (whole entry): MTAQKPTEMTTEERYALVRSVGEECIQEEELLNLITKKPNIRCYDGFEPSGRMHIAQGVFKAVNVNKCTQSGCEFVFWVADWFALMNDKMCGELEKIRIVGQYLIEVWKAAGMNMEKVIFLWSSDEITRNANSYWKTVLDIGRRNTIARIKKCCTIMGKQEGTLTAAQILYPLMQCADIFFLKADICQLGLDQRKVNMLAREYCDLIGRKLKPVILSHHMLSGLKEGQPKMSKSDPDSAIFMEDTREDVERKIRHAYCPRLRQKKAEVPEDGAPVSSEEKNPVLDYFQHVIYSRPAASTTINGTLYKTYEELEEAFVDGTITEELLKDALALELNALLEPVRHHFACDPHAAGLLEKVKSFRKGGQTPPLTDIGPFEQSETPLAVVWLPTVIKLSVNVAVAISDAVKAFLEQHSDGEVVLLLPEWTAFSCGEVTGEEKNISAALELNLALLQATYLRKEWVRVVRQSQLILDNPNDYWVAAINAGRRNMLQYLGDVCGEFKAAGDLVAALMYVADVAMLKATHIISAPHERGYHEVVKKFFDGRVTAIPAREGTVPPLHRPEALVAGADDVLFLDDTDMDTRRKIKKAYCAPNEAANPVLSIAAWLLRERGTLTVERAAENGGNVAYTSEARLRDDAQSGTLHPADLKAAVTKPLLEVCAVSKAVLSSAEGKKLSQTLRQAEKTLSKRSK
# [10] = target: T4, Tyrosyl-tRNA synthetase, putative (Trypanosoma cruzi (strain CL Brener)); test: Trypanosoma cruzi tyrosyl tRNA synthetase (TcYRS) SOP; type: functional; settings: 30 µM
# [11] = target: Chromo domain-containing protein 1 (Saccharomyces cerevisiae (strain ATCC 204508 / S288c) (Baker's yeast)) (UniProt P32657); test: ScCHD-1 Enzyme Inhibition Assay; type: functional; settings: 30 µM; also: in the data most compounds retested in dose-response had high values
# Chromo domain-containing protein 1 (Saccharomyces cerevisiae (strain ATCC 204508 / S288c) (Baker's yeast)), sequence (P32657 whole entry, the tested form may be a part): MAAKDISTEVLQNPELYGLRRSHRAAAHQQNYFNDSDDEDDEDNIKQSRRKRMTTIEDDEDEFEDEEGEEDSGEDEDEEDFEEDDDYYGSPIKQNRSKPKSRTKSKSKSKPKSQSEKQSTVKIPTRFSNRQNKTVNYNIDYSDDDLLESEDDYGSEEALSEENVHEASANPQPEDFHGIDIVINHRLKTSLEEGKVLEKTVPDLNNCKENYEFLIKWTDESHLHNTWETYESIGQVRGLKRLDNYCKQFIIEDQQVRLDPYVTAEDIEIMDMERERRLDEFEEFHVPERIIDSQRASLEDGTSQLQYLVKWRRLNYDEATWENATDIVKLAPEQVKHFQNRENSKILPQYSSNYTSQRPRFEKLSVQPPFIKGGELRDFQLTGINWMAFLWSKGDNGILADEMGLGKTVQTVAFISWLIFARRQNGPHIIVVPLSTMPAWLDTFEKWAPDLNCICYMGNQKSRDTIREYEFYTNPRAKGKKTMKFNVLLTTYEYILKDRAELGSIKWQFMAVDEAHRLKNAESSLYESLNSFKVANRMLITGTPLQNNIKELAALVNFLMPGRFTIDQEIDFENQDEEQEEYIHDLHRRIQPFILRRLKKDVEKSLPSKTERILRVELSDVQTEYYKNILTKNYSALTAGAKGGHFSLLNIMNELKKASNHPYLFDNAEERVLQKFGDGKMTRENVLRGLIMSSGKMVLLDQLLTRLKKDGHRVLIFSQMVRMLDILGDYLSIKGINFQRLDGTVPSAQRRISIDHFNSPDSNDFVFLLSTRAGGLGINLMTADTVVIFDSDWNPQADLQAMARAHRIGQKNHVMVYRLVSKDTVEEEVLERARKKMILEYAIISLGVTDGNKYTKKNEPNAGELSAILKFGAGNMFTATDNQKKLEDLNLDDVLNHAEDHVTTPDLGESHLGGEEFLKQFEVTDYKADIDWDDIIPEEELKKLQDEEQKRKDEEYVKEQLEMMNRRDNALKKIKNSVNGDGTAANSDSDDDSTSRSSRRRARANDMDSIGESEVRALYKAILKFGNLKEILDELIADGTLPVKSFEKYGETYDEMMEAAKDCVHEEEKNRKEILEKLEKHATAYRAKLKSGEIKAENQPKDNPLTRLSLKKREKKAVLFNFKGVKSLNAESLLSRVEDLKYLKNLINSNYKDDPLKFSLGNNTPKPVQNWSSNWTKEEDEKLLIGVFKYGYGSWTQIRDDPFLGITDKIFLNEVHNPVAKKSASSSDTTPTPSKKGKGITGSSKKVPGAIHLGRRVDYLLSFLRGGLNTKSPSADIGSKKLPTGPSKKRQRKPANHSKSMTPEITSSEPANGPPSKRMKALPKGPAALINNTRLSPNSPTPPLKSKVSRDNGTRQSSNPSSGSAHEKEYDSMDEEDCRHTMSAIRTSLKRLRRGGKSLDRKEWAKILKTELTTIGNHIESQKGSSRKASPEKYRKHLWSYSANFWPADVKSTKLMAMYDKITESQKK
# Protein translocase subunit SecA (Escherichia coli (strain K12)), sequence (P10408 whole entry): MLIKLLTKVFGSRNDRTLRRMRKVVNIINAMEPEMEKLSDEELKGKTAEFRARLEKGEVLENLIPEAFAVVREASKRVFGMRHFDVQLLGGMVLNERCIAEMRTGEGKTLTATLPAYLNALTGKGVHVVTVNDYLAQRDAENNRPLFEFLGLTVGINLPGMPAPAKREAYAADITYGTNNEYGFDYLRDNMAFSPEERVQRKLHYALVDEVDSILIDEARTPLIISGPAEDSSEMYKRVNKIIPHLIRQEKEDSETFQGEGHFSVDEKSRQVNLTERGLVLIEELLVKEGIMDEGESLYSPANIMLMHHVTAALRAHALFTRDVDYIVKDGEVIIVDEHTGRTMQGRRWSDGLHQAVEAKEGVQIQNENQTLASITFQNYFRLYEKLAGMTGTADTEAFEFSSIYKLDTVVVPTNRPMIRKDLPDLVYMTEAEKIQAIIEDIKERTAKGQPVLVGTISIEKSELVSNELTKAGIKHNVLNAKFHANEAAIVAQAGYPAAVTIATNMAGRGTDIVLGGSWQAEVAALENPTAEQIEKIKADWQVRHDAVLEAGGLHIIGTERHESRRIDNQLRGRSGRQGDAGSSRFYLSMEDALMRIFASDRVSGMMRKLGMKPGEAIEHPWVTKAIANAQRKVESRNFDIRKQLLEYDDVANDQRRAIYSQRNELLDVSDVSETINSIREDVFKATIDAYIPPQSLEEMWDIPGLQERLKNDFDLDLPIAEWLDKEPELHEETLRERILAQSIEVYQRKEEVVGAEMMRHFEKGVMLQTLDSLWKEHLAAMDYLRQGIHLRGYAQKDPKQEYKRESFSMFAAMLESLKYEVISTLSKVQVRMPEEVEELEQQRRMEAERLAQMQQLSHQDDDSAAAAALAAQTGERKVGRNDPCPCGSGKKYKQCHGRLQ
SMILES,Percent Effect [1],Percent Effect [2],Percent Effect [3],Percent Effect [4],Percent Effect [5],Percent Effect [6],Percent Effect [7],Percent Effect [8],Percent Effect [9],Percent Effect [10],Percent Effect [11]
Cc1ccc(C(NC(=O)CC2CCN(C(C)C)CC2)C(=O)O)cc1 (stereo not given),-4.94%,2.7%,-0.654%,-0.948%,1.74%,0.476%,1.55%,0.454%,2.65%,9.76%,0.336%
Cc1oc(C(=O)O)cc1S(=O)(=O)Nc1ccc(Cl)c(F)c1,-4.46%,0%,1.91%,3.7%,-5.24%,2.85%,-2.2%,27.1%,-2.91%,-4.88%,-4.31%
CCN1CCN(C(=O)c2cnn(-c3ccccc3Cl)c2)CC1,-4.44%,5.41%,-8.79%,9.91%,-2.36%,-1.6%,1.62%,10.3%,10.3%,13.6%,-7.79%
Cc1c(C)n(Cc2ccccn2)c2nc3c(c(N)c12)CCCC3,-3.58%,-1.33%,15.5%,6.91%,-3.73%,-8.98%,12.8%,-6.48%,2.12%,5.13%,-5.09%
O=C(c1cccnc1N1CCOCC1)N1CCCC1Cn1cccn1 (stereo not given),-4.57%,7.79%,5.93%,8.78%,1.47%,0.632%,-0.242%,-15.5%,3.81%,2.35%,-12%
COCC1CCN(c2cc(C3CN(C)CCO3)nc(C)n2)CC1 (stereo not given),-3.57%,-5.33%,6.9%,-0.404%,-1.77%,0.233%,2.38%,6.27%,-1.06%,-3.85%,9.94%
Cc1cnc(CNC(=O)NCc2cccnc2N(C)C)s1,-3.06%,-2.6%,1.02%,13.8%,-2.43%,2.85%,-5.07%,5.66%,0%,7.32%,2.89%
CCc1nc(CN2CCCN(c3ncnc4ccccc34)CC2)no1,0.435%,13%,-3.4%,2.9%,4.03%,-12.4%,18.3%,74.7%,3.23%,16.1%,-2.22%
CC(C)CC(=O)N1CCN(C(=O)N(C)C)CC2(CC(=O)N(C)C2)C1 (stereo not given),-2.6%,-27%,0.411%,-1.03%,6.25%,-2.5%,-1.61%,-26.2%,2.97%,-3.66%,-3.69%
Cc1nc(C)n(CC2CCCN(CCNC(=O)OC(C)(C)C)C2)n1 (stereo not given),-0.765%,2.6%,5.46%,11.6%,1.67%,5.26%,5.9%,9.69%,2.86%,0%,-4.66%
Cn1cc(C(=O)Nc2ccc3c(c2)CN(C(=O)c2ccco2)CC3)nn1,-2.6%,7.79%,7.19%,9.07%,3.65%,-5.81%,7.66%,0.998%,4.23%,11.5%,-7.06%
Cc1cc(CN2CCN(C(C)c3nc(C4CC4)no3)CC2)no1 (stereo not given),1.42%,8.86%,-5.67%,-3.17%,-1.33%,4.52%,13.4%,28.4%,-1.04%,5.06%,-25.2%
Cc1ccc(C(=O)N2CCc3c(CNS(C)(=O)=O)cncc3C2)o1,3.13%,2.67%,5.83%,1.5%,-6.37%,-55%,8.72%,4.16%,3.12%,5%,-7.04%
CC(NC(=O)NCCCN(C)S(C)(=O)=O)c1ccncc1 (stereo not given),-0.684%,8.86%,5.26%,-2.69%,-2.77%,5.38%,10.8%,1.71%,12.5%,20.2%,-14.2%
CC(C)CN1CCCC2(CCN(C(=O)c3cnccn3)C2)C1 (stereo not given),2.12%,-2.6%,-0.541%,2.48%,-4.24%,-3.23%,3.13%,0.321%,3.17%,-3.85%,-5.96%
O=C(N1CCCCC1)N1CCN(CC(O)c2ccc(F)cc2)CC1 (stereo not given),-0.539%,13.2%,-0.12%,5.2%,-4.51%,4.21%,4.84%,20.8%,8.33%,17.1%,-5.09%
CCOCCN1CCN(Cc2cccc(C(=O)N(C)C)c2)CC1,-10.3%,0%,-8.88%,18%,9.38%,-2.03%,0%,2.86%,6.93%,23.2%,46.2%
O=C(COC[C@H]1CC[C@H]2[C@H](CCN2c2ncccn2)O1)N1CCCC1,-2.35%,24.7%,-1.6%,1.45%,0%,-1.2%,7.62%,13.1%,5.21%,13.6%,-1.93%
COc1cccc(CC2CN(C3CCN(C(C)=O)CC3)CCO2)c1 (stereo not given),-1.38%,-7.79%,2.17%,2.19%,-1.87%,-2.76%,-0.499%,-4.71%,2.15%,3.7%,1.6%
COc1ncccc1C(=O)N1CCCC(c2cc(C)[nH]n2)C1 (stereo not given),-4.92%,0%,-0.772%,-1.9%,-0.66%,-0.802%,1.8%,10.4%,1.48%,-6.17%,1.58%
